About 79,000 compounds went through this panel and 15% of them were active in at least one assay; those are over-represented in the sample as a whole. Activity calls are given as the source filed them. Cut-off read from the data, not from the text of the source: active = growth inhibition above about 70%; inactive = the rest.
assay: NCI Yeast Anticancer Drug Screen. Data for the mlh1 rad18 strain (AID 175); settings: S. cerevisiae mlh1 rad18 strain growth inhibition; at 5.0 µM (retest, dose inferred, filed as 0.5); stronger effect = higher value
How it was run: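 Compound-treated yeast growth, normalised to vehicle controls. Strain bears defined DNA repair mutations.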

Structure (SMILES)	growth inhibition
CCC/C(Cl)=N\OC(=O)Nc1cccc(C(F)(F)F)c1	-10% (inactive)
[O-][n+]1c2ccc(O)cc2nc2ccc(Cl)cc21	-24% (inactive)
Clc1ccccc1C1OC1c1ccccc1Cl (centres undefined)	57% (inactive)
c1ccc2c(c1)c1ncccc1c1nccnc21	-97% (inactive)
CC(=O)Nc1ccc2c(c1)C(=Nc1ccc(C(=O)O)cc1)c1ccccc1-2	-7% (inactive)
COc1ccc(OC)c2cc3ccccc3cc12	48% (inactive)
COc1cc(C2c3cc4c(cc3OC(NNc3ccccc3)C2C)OCO4)cc(OC)c1OC (centres undefined)	36% (inactive)
O=C1c2cc([N+](=O)[O-])ccc2-c2cccc(F)c21	9% (inactive)
CCCCCCCCCCCC(=O)N(C)C	41% (inactive)
CCCCCCCCCCCC1=C(O)C(=O)C=C(O)C1=O	41% (inactive)
Cc1ccc(CSC(N)=Nc2ccccc2)cc1C	-5% (inactive)
CCCCCCCCCCC1CCC(=O)O1 (centres undefined)	-3% (inactive)
O=[N+]([O-])c1cc(CCl)ccc1CCl	38% (inactive)
Nc1ccc2c(c1)C(=O)c1cccc(N)c1C2=O	18% (inactive)
CCCCCCCCCCNC(=O)OCC	-15% (inactive)
CC1=C(C)Cc2c(O)ccc(O)c2C1	52% (inactive)
COc1ccc2c(c1)C(=O)c1ccccc1C2	2% (inactive)
CCC(=O)OCCn1c2nc(=O)[nH]c(=O)c-2nc2cc(C)c(C)cc21	5% (inactive)
O=C(OCCN1CCCCCC1)C(c1ccsc1)C1CCCCC1 (centres undefined)	2% (inactive)
Oc1c(Br)cc(Br)cc1C1CCCCC1	44% (inactive)

Structure (SMILES)	growth inhibition
CC1(C)[C@@H]2CC[C@]1(C)[C@H](OC(=O)CSC#N)C2	9% (inactive)
S=C(N/N=C(/c1ccccc1)c1ccccn1)N1CCCCCC1	93% (active)
Cc1ccc2[nH]c3c(C)c4cc[n+](C)cc4c(C)c3c2c1	14% (inactive)
CNC(=O)OCc1c(COC(=O)NC)c(-c2ccc(-c3ccccc3)cc2)n(C)c1C	24% (inactive)
COc1ccccc1/C=C1\Sc2scc(-c3cccc([N+](=O)[O-])c3)[n+]2C1=O	13% (inactive)
O=[N+]([O-])c1ccc2c(c1)C(N1CCN(CCO)CC1)Cc1ccc(F)cc1S2 (centres undefined)	0% (inactive)
Cc1ccc(CCC2=CCCc3c2ccc2ccccc32)cc1	38% (inactive)
O=[N+]([O-])c1cccc2nccc(NCCCO)c12	24% (inactive)
Cc1ccc(-n2cc(-c3ccc(Cl)cc3)c(C#N)c2N)cc1	-15% (inactive)
Cc1ccc(S/N=C\c2ccccc2O)cc1	-112% (inactive)
O=C(O)C1OC1(c1cccc(Cl)c1)c1ccccc1Cl (centres undefined)	47% (inactive)
NC(=S)N/N=C\c1nccc2ccccc12	-135% (inactive)
Clc1cccc(C(Nc2nncs2)Nc2nncs2)c1Cl	3% (inactive)
O=C(OCC=C1CCCC1)c1cc([N+](=O)[O-])cc([N+](=O)[O-])c1	7% (inactive)
O=C(Nc1ccccc1)C(=O)C(C(=O)c1ccccc1)C(c1ccccc1)c1ccccc1 (centres undefined)	-13% (inactive)
N#CN1C2CCC1CC(=O)C2	75% (active)
COc1ccccc1C(=O)OCC1CCCN2CCCCC12 (centres undefined)	60% (inactive)
CCNc1nnc(CSc2nc(-c3ccccc3)c(-c3ccccc3)[nH]2)s1	-1% (inactive)
O=C1c2ccccc2-c2n[nH]c3cccc1c23	100% (active)

From PubChem BioAssay (NCI)
